According to PubChem BioAssay AID1159580 (chemical genetic matrix, 2015):
Hit rate of the full screen: of about 5,500 compounds, about 2,000 (36%) were called active. Inconclusive results (about 18%) are left out. No stated cut-off is given here; in the data, active means normalized growth mostly below about 0.91 (no sharp cut-off); inconclusive means no clear call, values can overlap the other calls; inactive means mostly above about 0.92. This is one part of the list.

Experiment: chemical genetic growth profiling, strain panel (AID 1159580);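 further: tested at 20 µM; growth read once vehicle control cultures reached saturation at 30 °C; 1 = growth at the plate median or of vehicle wells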
Details: S. cerevisiae deletion strains, growth OD

Measured: normalized growth

COC(=O)[C@@H]1OC(=O)C2OC23[C@@]1(C)CCC1[C@]2(C)C(C[C@H](O)[C@]13C)C(C)(C)[C@H](OC(C)=O)C[C@@H]2OC(C)=O (some centres not stated)
inactive: locus YAL021C, strain ccr4, stronger effect = lower value 1.01 | locus YAL026C, strain drs2, stronger effect = lower value 1.01 | locus YAL030W, strain snc1, stronger effect = lower value 1.01 | locus YBL061C, strain skt5, stronger effect = lower value 1.01 | locus YBR009C, strain hhf1, stronger effect = lower value 1.03 | locus YBR021W, strain FUR4, stronger effect = lower value 1.01 | locus YBR023C, strain chs3, stronger effect = lower value 1.02 | locus YBR171W, strain sec66, stronger effect = lower value 1.02 | locus YBR229C, strain ROT2, stronger effect = lower value 1.01 | locus YBR231C, strain swc5, stronger effect = lower value 1.01 | locus YBR279W, strain paf1, stronger effect = lower value 1.02 | locus YCL011C, strain gbp2, stronger effect = lower value 1 | locus YCL016C, strain dcc1, stronger effect = lower value 1.02 | locus YCL029C, strain bik1, stronger effect = lower value 0.999 | locus YCL061C, strain MRC1, stronger effect = lower value 1.02 | locus YCL069W, strain vba3, stronger effect = lower value 1.01 | locus YCR088W, strain abp1, stronger effect = lower value 1.02 | locus YDL005C, strain med2, stronger effect = lower value 1.02 | locus YDL035C, strain GPR1, stronger effect = lower value 1.04 | locus YDL040C, strain nat1, stronger effect = lower value 1.01 | locus YDL074C, strain BRE1, stronger effect = lower value 1.04 | locus YDL101C, strain DUN1, stronger effect = lower value 1 | locus YDL134C, strain PPH21, stronger effect = lower value 1 | locus YDL185W, strain tfp1, stronger effect = lower value 1 | locus YDL192W, strain arf1, stronger effect = lower value 1.01 | locus YDR001C, strain nth1, stronger effect = lower value 1.01 | locus YDR069C, strain doa4, stronger effect = lower value 1.03 | locus YDR101C, strain arx1, stronger effect = lower value 1 | locus YDR137W, strain rgp1, stronger effect = lower value 1.05 | locus YDR159W, strain sac3, stronger effect = lower value 1.01 | locus YDR162C, strain NBP2, stronger effect = lower value 1.02 | locus YDR195W, strain ref2 0.98 | locus YDR297W, strain sur2, stronger effect = lower value 1.01 | locus YDR318W, strain mcm21, stronger effect = lower value 1.01 | locus YDR334W, strain swr1, stronger effect = lower value 1.02 | locus YDR335W, strain msn5, stronger effect = lower value 1.05 | locus YDR388W, stronger effect = lower value 0.989 | locus YDR392W, strain spt3, stronger effect = lower value 1.03 | locus YDR502C, strain sam2, stronger effect = lower value 0.993 | locus YEL003W, strain gim4, stronger effect = lower value 1.02 | locus YEL037C, strain rad23, stronger effect = lower value 1.01 | locus YEL061C, strain CIN8 (second series), stronger effect = lower value 1.02 | locus YEL061C, strain CIN8, stronger effect = lower value 1.01 | locus YER015W, strain faa2, stronger effect = lower value 1.02 | locus YER016W, strain bim1, stronger effect = lower value 1.01 | locus YER110C, stronger effect = lower value 0.995 | locus YER111C, strain swi4, stronger effect = lower value 1.01 | locus YER155C, strain BEM2 (second series), stronger effect = lower value 1.02 | locus YER155C, strain BEM2, stronger effect = lower value 1 | locus YER167W, strain BCK2, stronger effect = lower value 1.02 | locus YFR010W, strain ubp6, stronger effect = lower value 1.01 | locus YGL078C, strain dbp3, stronger effect = lower value 0.994 | locus YGL086W, strain mad1, stronger effect = lower value 1 | locus YGL167C, strain pmr1, stronger effect = lower value 1.02 | locus YGL173C, strain kem1, stronger effect = lower value 1.01 | locus YGL227W, strain vid30, stronger effect = lower value 1.03 | locus YGL240W, strain doc1, stronger effect = lower value 1.04 | locus YGL248W, strain PDE1, stronger effect = lower value 1.01 | locus YGL253W, strain hxk2, stronger effect = lower value 1.02 | locus YGR135W, strain pre9, stronger effect = lower value 0.981 | locus YGR252W, strain gcn5, stronger effect = lower value 0.989 | locus YHR013C, strain ard1, stronger effect = lower value 1.02 | locus YHR027C, strain rpn1, stronger effect = lower value 1.02 | locus YHR030C, strain SLT2, stronger effect = lower value 0.999 | locus YHR079C, strain IRE1 (second series), stronger effect = lower value 1.01 | locus YHR079C, strain IRE1, stronger effect = lower value 0.977 | locus YHR094C, strain hxt1, stronger effect = lower value 0.995 | locus YHR129C, strain ARP1, stronger effect = lower value 1.01 | locus YHR142W, strain chs7, stronger effect = lower value 1.02 | locus YHR200W, strain rpn10, stronger effect = lower value 0.987 | locus YIL066C, strain RNR3, stronger effect = lower value 1.03 | locus YIL073C, strain SPO22, stronger effect = lower value 1.05 | locus YIL125W, strain kgd1, stronger effect = lower value 0.998 | locus YIR030C, strain dcg1, stronger effect = lower value 1.01 | locus YJL092W, strain hpr5, stronger effect = lower value 1.02 | locus YJL095W, strain BCK1 (second series), stronger effect = lower value 1.02 | locus YJL095W, strain BCK1, stronger effect = lower value 1 | locus YJL115W, strain asf1, stronger effect = lower value 1.02 | locus YJL129C, strain trk1, stronger effect = lower value 1 | locus YJL134W, strain LCB3, stronger effect = lower value 1.01 | locus YJL154C, strain vps35, stronger effect = lower value 1.01 | locus YJL164C, strain tpk1, stronger effect = lower value 1.02 | locus YJL166W, strain qcr8, stronger effect = lower value 1.01 | locus YJL168C, strain set2, stronger effect = lower value 0.991 | locus YJL187C, strain SWE1 (second series), stronger effect = lower value 1 | locus YJL187C, strain SWE1, stronger effect = lower value 1 | locus YJR043C, strain POL32, stronger effect = lower value 1.01 | locus YJR066W, strain TOR1, stronger effect = lower value 0.906 | locus YKL009W, strain mrt4, stronger effect = lower value 1 | locus YKL068W, stronger effect = lower value 1.01 | locus YKL085W, strain MDH1 (second series), stronger effect = lower value 1 | locus YKL085W, strain MDH1, stronger effect = lower value 1 | locus YKL160W, strain elf1, stronger effect = lower value 1.02 | locus YKL190W, strain CNB1, stronger effect = lower value 1.01 | locus YKR001C, strain vps1, stronger effect = lower value 0.98 | locus YKR026C, strain gcn3, stronger effect = lower value 1.01 | locus YKR091W, strain srl3, stronger effect = lower value 1.01 | locus YLL001W, strain dnm1, stronger effect = lower value 1.02 | locus YLL026W, stronger effect = lower value 1.01 | locus YLL041C, strain sdh2, stronger effect = lower value 1 | locus YLR027C, strain aat2, stronger effect = lower value 1.02 | locus YLR039C, strain RIC1, stronger effect = lower value 1.03 | locus YLR058C, strain SHM2, stronger effect = lower value 1.02 | locus YLR102C, strain apc9, stronger effect = lower value 0.997 | locus YLR113W, strain HOG1, stronger effect = lower value 1.04 | locus YLR221C, strain rsa3, stronger effect = lower value 1.01 | locus YLR258W, strain gsy2, stronger effect = lower value 1.01 | locus YLR262C, strain YPT6 (second series), stronger effect = lower value 1 | locus YLR268W, strain sec22, stronger effect = lower value 1.02 | locus YLR320W, strain mms22, stronger effect = lower value 1.02 | locus YLR330W, strain CHS5, stronger effect = lower value 1.01 | locus YLR342W, strain FKS1, stronger effect = lower value 1.01 | locus YLR357W, strain rsc2, stronger effect = lower value 1.02 | locus YLR370C, strain arc18, stronger effect = lower value 1.02 | locus YLR371W, strain rom2, stronger effect = lower value 1 | locus YLR384C, strain iki3, stronger effect = lower value 1 | locus YLR418C, strain cdc73, stronger effect = lower value 1.01 | locus YML016C, strain PPZ1, stronger effect = lower value 1 | locus YML032C, strain rad52, stronger effect = lower value 0.994 | locus YML120C, strain ndi1, stronger effect = lower value 1.01 | locus YML124C, strain tub3, stronger effect = lower value 1 | locus YMR058W, strain fet3, stronger effect = lower value 1.02 | locus YMR078C, strain ctf18, stronger effect = lower value 1 | locus YMR125W, strain sto1, stronger effect = lower value 1.01 | locus YMR129W, stronger effect = lower value 1 | locus YMR205C, strain PFK2, stronger effect = lower value 1.02 | locus YMR223W, strain ubp8, stronger effect = lower value 0.99 | locus YMR231W, strain pep5, stronger effect = lower value 1 | locus YMR263W, strain SAP30, stronger effect = lower value 1.01 | locus YMR307W, strain GAS1, stronger effect = lower value 1 | locus YNL067W, strain RPL9B, stronger effect = lower value 1 | locus YNL071W, strain lat1, stronger effect = lower value 1.01 | locus YNL183C, strain NPR1, stronger effect = lower value 0.938 | locus YNL209W, strain ssb2, stronger effect = lower value 1.01 | locus YNL233W, strain BNI4, stronger effect = lower value 1 | locus YNL248C, strain rpa49, stronger effect = lower value 1.01 | locus YNL250W, strain rad50, stronger effect = lower value 0.989 | locus YNL271C, strain bni1, stronger effect = lower value 1.01 | locus YNL298W, strain CLA4, stronger effect = lower value 1 | locus YNL307C, strain MCK1, stronger effect = lower value 0.998 | locus YNL322C, strain KRE1 (second series), stronger effect = lower value 1.02 | locus YNR049C, strain mso1, stronger effect = lower value 1.02 | locus YNR052C, strain pop2, stronger effect = lower value 0.993 | locus YOL006C, strain TOP1, stronger effect = lower value 1.08 | locus YOL012C, strain htz1 1.19 | locus YOL147C, strain pex11, stronger effect = lower value 1 | locus YOR001W, strain rrp6, stronger effect = lower value 1 | locus YOR061W, strain CKA2, stronger effect = lower value 1.03 | locus YOR069W, strain VPS5, stronger effect = lower value 1.01 | locus YOR070C, strain gyp1, stronger effect = lower value 1.02 | locus YOR080W, strain dia2, stronger effect = lower value 1 | locus YOR083W, strain WHI5, stronger effect = lower value 1.02 | locus YOR106W, strain vam3, stronger effect = lower value 1.03 | locus YOR136W, strain idh2, stronger effect = lower value 0.994 | locus YOR144C, strain elg1, stronger effect = lower value 0.996 | locus YOR184W, strain ser1, stronger effect = lower value 1.03 | locus YOR231W, strain MKK1, stronger effect = lower value 0.989 | locus YOR265W, strain rbl2, stronger effect = lower value 0.995 | locus YOR270C, strain vph1, stronger effect = lower value 0.986 | locus YOR290C, strain snf2, stronger effect = lower value 1.04 | locus YOR316C, strain cot1, stronger effect = lower value 0.996 | locus YPL051W, strain arl3, stronger effect = lower value 1.02 | locus YPL078C, strain atp4, stronger effect = lower value 1.03 | locus YPL106C, strain sse1, stronger effect = lower value 1.04 | locus YPL240C, strain hsp82, stronger effect = lower value 1.01 | locus YPL241C, strain CIN2, stronger effect = lower value 1.01 | locus YPL256C, strain CLN2, stronger effect = lower value 0.979 | locus YPR119W, strain clb2, stronger effect = lower value 1 | locus YPR141C, strain kar3, stronger effect = lower value 1.01 | locus YPR163C, strain tif3, stronger effect = lower value 0.996 | locus YPR167C, strain met16, stronger effect = lower value 1 | strain wtn01, stronger effect = lower value 1
